Assay results from the OligoGym collection.

The sequences below were run against ZNF20 (assay: pooled miR-30 sensor sort-seq; sequence = guide strand). Conditions: shRNA.
Also: reference of the scale not given here.

Sequence | sensor-assay potency score (higher = more potent)
TTTCTCTTTAGTGCAAGCTTTA | -0.882
TATTAAGAGATGAATGACCCGT | -0.0204
TAAGACTTAGATTTCTCCTGGG | 0.935
TTTCACATGGTGTTATTCCAGG | -0.755
TTTCTCTCCACTGTGCGTCCTT | -0.157
TTCAATGTTCTGAACTTTCCAT | -0.266
TTTCTGTACATTCTTTACCATC | -1.72
TGAAGTTGTGAAGCACATCTAA | -0.501
TAGTGCAAGCTTTATCATGTGA | -0.356
TTGTATTACGAAACCATCCAAG | -0.687
TTCTATATGGATTCTCTCCATA | -1.01
TACCACAGTGCTTACATTCATA | -0.662

What follows are sequences tested against ZNF213 in the same assay as above. Conditions: shRNA.

Sequence | sensor-assay potency score (higher = more potent)
TCACTGGCTGCTTCTGTAGGTC | -0.833
TTCGGAATCCCTGCCATCCTCA | -0.738
TAATACTCTTCTGTTGCCCTTT | 0.353
TTGAGCCCAAAACCCAGGGTGG | -1.3
TCACTTTGGCCTTTGAGCCCAA | -0.58
ATCCCTGCCATCCTCATGCTGG | -1.09
TTTGAGCCCAAAACCCAGGGTG | -0.556
TTCTGTAGGTCCTCCACCAAGG | -1.39
TGTAGGTCCTCCACCAAGGCGA | -0.787
TCGGGTTCCGCCTCCTCCGAGG | -1.19
TGTCTGGCCTGGCACCACCGGC | -1.68
TTTCACTGGCTGCTTCTGTAGG | -0.917

These sequences were tested against ZNF214 in the same assay as above. Conditions: shRNA.

Sequence | sensor-assay potency score (higher = more potent)
TTATAGAATTTCTCTTCTGTGT | -0.222
TCTTTGATGAGTGTGAAGCTTT | -0.426
TAAACTTTGATTAAAGCTGTTA | -0.478
TTGGATGTCTATACAAGTCTGA | 0.602
TTAACCATTCCTGACACTGGGA | -0.384
TGAGCTGTGACTAAAGTCCTTT | -0.611
TCTTGTGGAAAACACACCGTGA | -0.342
TCTACTGACATGACATTTGTGT | 0.423
TAGAACTGTGACTAAAACCCTT | -0.352
TTTTATAGAATTTCTCTTCTGT | 1.04
TATACAAGTCTGATCTCTGAGA | -0.855
TCTGATGAAAGTGAACTCCGGA | 0.913

Each sequence was assayed against ZNF219 in the same assay as above. Conditions: shRNA.

Sequence | sensor-assay potency score (higher = more potent)
TATCGCTGCAGATCCAGCTCGC | 0.347
TTCCGCAGAAAGGACAATCCTT | -0.585
TGGAGTATCGCTGCAGATCCAG | -1.26
